Results taken from PubChem BioAssay (EPA / NIEHS).
Values joined by “and” are separate entries in the source; they are usually repeats but may differ in a detail not shown here. Equal values may be shown once. Results filed as inconclusive are left out. Active and inactive are the calls of the source. The calls were made as follows: active = hit-call score of the fitted dose curve at least 0.9, where 1 is the maximum; inconclusive = response in the unintended direction; inactive = score below 0.9.

Molecular target: human Peripheral-type Benzodiazepine Receptor (PBR), TSPO (gene 706) (UniProt P30536)
Sequence (P30536 whole entry, looked up): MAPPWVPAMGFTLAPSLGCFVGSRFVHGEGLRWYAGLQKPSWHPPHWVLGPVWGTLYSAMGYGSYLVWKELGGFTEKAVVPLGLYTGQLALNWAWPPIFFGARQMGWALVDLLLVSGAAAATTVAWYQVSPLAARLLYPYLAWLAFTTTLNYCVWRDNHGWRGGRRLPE
Experiment: NVS_MP_hPBR: NovaScreen (NVS) Membrane Protein Assay for human Peripheral-type Benzodiazepine Receptor (PBR) (AID 2283331)
Method: NVS_MP_hPBR is a biochemical, single-readout assay that uses extracted gene-proteins from Human colonic cell membranes in a tissue-based cell-free assay. Measurements were taken 1 hour after chemical dosing in a 48-well plate.NVS_MP_hPBR is one of one assay component(s) measured or calculated from the NVS_MP_hPBR assay. It is designed to make measurements of radioligand binding, a form of binding reporter, as detected with scintillation counting signals by Filter-based radiodetection technology.Data from the assay component NVS_MP_hPBR was analyzed into 1 assay endpoint. This assay endpoint, NVS_MP_hPBR, was analyzed in the positive analysis fitting direction relative to DMSO as the negative control and baseline of activity. Using a type of binding reporter, loss-of-signal activity can be used to understand changes in the binding as they relate to the gene TSPO. Furthermore, this assay endpoint can be referred to as a primary readout, because the performed assay has only produced 1 assay endpoint. To generalize the intended target to other relatable targets, this assay endpoint is annotated to the transporter intended target family, where the subfamily is cholesterol transporter.
Binding assays used specific radioligands (tritiated, iodinated) with non-radioactive competitive displacement ligands in agonist or antagonist protocols (as indicated) and various reference compounds and inhibitors to titrate specific binding to receptors and transporters. Most enzyme assays (CYPs, kinases, phosphatases, proteases, HDACs) used recombinant protein and specific substrates (fluorescence mostly, some colorimetric and radioactive) and inhibitors, followed by a biochemical separation of substrate and product. All assays for the biochemical HTS were initially run in duplicate at a single concentration (10 uM for CYP450 assays and 25 uM for all others). […] Each assay was run with positive and negative controls, and concurrent controls on every plate. The follow-up (secondary) screen tested active chemical-pairs in concentration series, as well as a few additional assays not tested in the primary screen, some selected negative inactives, and several cases re-run in the concentration series for confirmatory purposes.

| SMILES | AC50 | outcome |
| --- | --- | --- |
| Cc1oc(-c2ccccc2)nc1CCOc1ccc(C[C@H](Nc2ccccc2C(=O)c2ccccc2)C(=O)O)cc1 | 6.36 µM (active) | – |
| NC(=O)N1C(=O)C(C(=O)c2cc(Cl)cs2)c2cc(F)c(Cl)cc21 (stereo unspecified) | 0.951 µM (active) | – |
| CCC(=C(c1ccc(O)cc1)c1ccc(OCCN(C)C)cc1)c1ccccc1 | – | inactive |
| CC[C@H](c1ccc(O)cc1)[C@@H](CC)c1ccc(O)cc1 | 795 nM (active) [middle of 4 runs] | – |
| CCc1ccc(CCOc2ccc(CC3SC(=O)NC3=O)cc2)nc1 (stereo unspecified) | 12.1 µM (active) | – |
| NC(=O)N(O)[C@@H]1C=C[C@H](Oc2cccc(Oc3ccc(F)cc3)c2)C1 | 28.5 µM (active) | – |
| c1ccc2cc3c(ccc4ccccc43)cc2c1 | 3.45 µM (active) and 5.17 µM (active) and 12.5 µM (active) | – |
| CC1=C(/C=C/C(C)=C/C=C/C(C)=C/C(=O)O)C(C)(C)CCC1 | 18.1 µM (active) | – |
| CCN(CC)CCNc1ccc(CNC=O)c2sc3ccc(OC)cc3c(=O)c12 | 8.04 µM (active) | – |
| O=C(O)Cc1cc(I)c(Oc2cc(I)c(O)c(I)c2)c(I)c1 | – | inactive |
| CCCOC(=O)c1ccc(O)cc1 | – | inactive |
